Hit rate of the full screen: of about 1,200 compounds, about 480 (40%) were called active. How the calls were made is not given here. So high a share suggests a set chosen from earlier hits. The list is a sample of the results. Entries with a potency or affinity are not part of this list.
assay: HepG2 cell cytotoxicity, dose response, cytotoxicity control, CellTiter-Glo luminescence, cherry-pick, set 2 (AID 743395); conditions: HepG2 viability, CellTiter-Glo ATP luminescence, 72 h; series mostly up to 26 µM; activity change, negative = cytotoxicity: at the top concentration;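 further: 0% = neutral control wells and -100% = positive control wells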

| Structure (SMILES) | activity change, negative = cytotoxicity |
| --- | --- |
| COc1ccc(CCC(=O)N2CCN(S(=O)(=O)c3ccc(OC(F)(F)F)cc3)CC2)cc1 | -3.96% (inactive) |
| CCS(=O)(=O)N1CC(=O)N2[C@H](CO)[C@@H](c3ccc(C#CCC(C)C)cc3)[C@@H]2C1 | -5.68% (inactive) |
| CCS(=O)(=O)N1CC(=O)N2[C@H](C1)[C@@H](c1ccc(C#CCC(C)C)cc1)[C@@H]2CO | 5.82% (inactive) |
| CS(=O)(=O)N1CC(=O)N2[C@H](C1)[C@H](c1ccc(C#Cc3ccc(F)cc3)cc1)[C@@H]2CO | 9.48% (inactive) |
| COc1ccccc1N1CCN(/N=C/C=C\c2ccccc2[N+](=O)[O-])CC1 | -6.14% (inactive) |
| COc1cc(SC)ccc1C(=O)N1CCN(c2ccccc2OC)CC1 | -19.4% (inactive) |
| Cc1ccc(C(=O)NCC(=O)OCC(=O)NC(C)c2ccccc2)s1 (configuration not stated) | 1.29% (inactive) |
| C[C@@H]1CN([C@@H](C)CO)C(=O)c2cccc(NC(=O)Nc3ccc4c(c3)OCO4)c2O[C@H]1CN(C)S(=O)(=O)c1ccccc1 | -9.43% (inactive) |
| C[C@H]1CCCCO[C@H](CN(C)C(=O)Cc2ccccc2)[C@@H](C)CN([C@@H](C)CO)C(=O)c2cc(N(C)C)ccc2O1 | 17.5% (inactive) |
| C[C@@H]1CN([C@@H](C)CO)C(=O)Cc2cc(NC(=O)Nc3ccc(C(F)(F)F)cc3)ccc2O[C@H]1CN(C)C(=O)Nc1ccccc1 | 1.88% (inactive) |
| C[C@H](CO)N1C[C@H](C)[C@H](CN(C)Cc2ccc(Cl)c(Cl)c2)Oc2ccc(NC(=O)C3CCCCC3)cc2CC1=O | -6.82% (inactive) |
| C[C@@H]1CN([C@@H](C)CO)C(=O)c2cc(NC(=O)Nc3cccc4ccccc34)ccc2O[C@@H](C)CCCCO[C@@H]1CN(C)Cc1ccc2c(c1)OCO2 | -26.5% (inactive) |
| C[C@@H]1CN([C@H](C)CO)C(=O)c2cc(NC(=O)Cc3cn(C)c4ccccc34)ccc2O[C@@H]1CN(C)Cc1ccc(Cl)c(Cl)c1 | -4.98% [at 23.5 µM] (inactive) |
| C[C@@H]1CN([C@@H](C)CO)C(=O)Cc2cc(N(C)C)ccc2O[C@@H]1CN(C)Cc1ccccc1 | 11% (inactive) |
| CCNC(=O)C1CCCN(C(=O)c2cc(F)ccc2C)CC1 (configuration not stated) | -0.235% (inactive) |
| CCNC(=O)C1(C)CCN(C(=O)c2cc(F)ccc2C)C1 (configuration not stated) | -6.93% (inactive) |
| Cc1cccc(CC(=O)Nc2cccnc2)c1 | -1.85% (inactive) |
| CN1c2ccc(-c3ccc(C#N)cc3)cc2[C@H]2[C@H](CCN2S(=O)(=O)c2cccc(F)c2)[C@H]1CO | -16.1% (inactive) |
| CN1c2ccc(-c3ccc(C#N)cc3)cc2[C@H]2[C@H](CCN2S(=O)(=O)c2cccc(F)c2)[C@@H]1CO | -0.956% (inactive) |
| O=C(O)C1=C[C@@H](O)[C@@H](O)[C@H](O)C1 | -13.4% (inactive) |
| CCOCCOC(=O)COC(=O)c1ccccc1NC(=O)c1ccccc1 | -0.163% (inactive) |
| COc1ccc(C(=O)c2cc(OC)c(OC)c(OC)c2)cc1OC | 7.79% (inactive) |

| Structure (SMILES) | activity change, negative = cytotoxicity |
| --- | --- |
| COc1ccc(C(=O)Nc2ccccc2C(=O)Nc2ccccc2)cc1 | -24.1% (inactive) |
| Cc1nc(NCc2cccnc2)c2c3c(sc2n1)CCCC3 | -5.3% (inactive) |
| COc1ccc(-c2cc(=O)c3c(O)cc(O)cc3o2)cc1 | -9.33% (inactive) |
| O=C1NC(=Nc2cccnc2)S/C1=C/c1ccc(F)cc1 | -14.8% (inactive) |
| Cn1cccc1/C=C1\SC(=Nc2ccc(O)cc2)NC1=O | -16.7% (inactive) |
| C=CC[C@@H](CC(=O)N(CCO)Cc1ccccc1)C(=O)N[C@H](COC(=O)[C@H](CC=C)CC(=O)OC(C)(C)C)Cc1c[nH]c2ccccc12 | -12.6% (inactive) |
| CC(C)CC#Cc1ccc([C@H]2[C@H](CO)N3C(=O)CN(C(=O)Nc4cc(F)ccc4F)C[C@@H]23)cc1 | -9.28% (inactive) |
| CCCNC(=O)N1[C@H](C#N)[C@H](c2ccc(C#Cc3ccc(F)cc3)cc2)[C@@H]1CO | -23.9% (inactive) |
| O=C(Nc1cc(F)ccc1F)N1CC(=O)N2[C@@H](CO)[C@H](c3ccc(C#CC4CCCCC4)cc3)[C@@H]2C1 | -6.48% (inactive) |
| CCCC#Cc1ccc([C@H]2[C@H](CO)N3C(=O)CN(C(=O)Nc4cc(F)ccc4F)C[C@@H]23)cc1 | -5.13% (inactive) |
| Cc1ccc(-c2cccc(CN3CCN(C(C)C)C(CCO)C3)c2)o1 (configuration not stated) | -17.7% (inactive) |
| COc1cc(-c2noc(C)c2C#Cc2ccsc2)cc(OC)c1OC | -17.5% (inactive) |
| COc1cc(-c2noc(C)c2C#Cc2ccccn2)cc(OC)c1OC | -16.2% (inactive) |
| O=C(CCC(=O)N1CCOc2ccc(Cl)cc21)N1CCN(c2ccccn2)CC1 | 2.93% (inactive) |
| CCN1CCCC(OC(=O)c2cc(-c3ccccc3Cl)nc3ccccc23)C1 (configuration not stated) | -10.8% (inactive) |
| CCOc1ccc(-c2cc(C(=O)N/N=C/c3ccc(O)cc3)c3ccccc3n2)cc1 | -21.9% (inactive) |
| COC(=O)Cc1c(O)ccn(Cc2ccc(Cl)c(Cl)c2)c1=O | -16.8% (inactive) |
| CN1C(=O)c2cc(NC(=O)c3ccc(Cl)cc3)ccc2OC[C@@H]2O[C@H](CC(=O)NCc3cccc(F)c3)CC[C@H]21 | 18.6% (inactive) |
| CCN(CC(=O)Nc1ccc(NC(C)=O)cc1)C(=O)c1ccc(N2CCC(C)CC2)c([N+](=O)[O-])c1 | -18.6% (inactive) |
| Cc1c(CCC(=O)O)c(=O)oc2c(C)c(OCc3ccccc3Cl)ccc12 | 5.78% (inactive) |
| COc1ccc(C(C)=O)cc1CS(=O)(=O)CC(=O)NCCc1c[nH]c2ccccc12 | -4.03% (inactive) |
| O=C(CN(Cc1ccco1)Cc1ccco1)Nc1cc(S(=O)(=O)N2CCCCC2)ccc1Cl | 13.7% (inactive) |

| Structure (SMILES) | activity change, negative = cytotoxicity |
| --- | --- |
| Cc1c(OCC(=O)NCCN2CCOCC2)ccc2c3c(c(=O)oc12)CCC3 | -6.09% (inactive) |
| Oc1cc2c(cc1O)C(c1ccccc1)CNCC2 (configuration not stated) | 0.38% (inactive) |
| COc1ccc(OC)c(C2CC(c3ccccc3)=NN2C(=S)Nc2ccccc2)c1 (configuration not stated) | -20.7% (inactive) |
| CCOc1ccc(N(CC)C(=O)COc2cc(=O)n(C)c3ccccc23)cc1 | 11.3% (inactive) |
| CCOC(=O)c1c(C)[nH]c(C)c1C(=O)COC(=O)c1ccc([N+](=O)[O-])s1 | -18.1% (inactive) |
| C/C=C/c1ccc([C@H]2[C@@H](CO)N(C(=O)COC)[C@@H]2CNC(=O)CC)cc1 | -0.817% [at 23.5 µM] (inactive) |
| Cc1cc(/C=N/NC(N)=S)c(O)c(/C=N/NC(N)=S)c1 | -18% (inactive) |
| Cc1cc2c(cc1C)C(c1ccccc1OC(C)C)CC(=O)N2 (configuration not stated) | -16.4% (inactive) |
| O=C(Nc1ccccc1)c1nc[nH]c1C(=O)Nc1ccccc1F | -20.8% (inactive) |
| CN(CC(=O)Nc1cccc(S(=O)(=O)N2CCCC2)c1)CC(=O)Nc1ccc(F)c(F)c1F | -10.9% (inactive) |
| COc1cccc(-c2cccc(-c3nc(C(=O)NCC(F)(F)F)cc4c3[C@H](CCO)N([S@@](=O)C(C)(C)C)C4)c2)c1 | -28.3% (inactive) |
| N#Cc1nc(NCC(F)F)nc(Nc2cc(F)cc(F)c2)n1 | -8.63% (inactive) |
| COCCCNc1nnc(Cc2ccc(Cl)cc2)c(=O)[nH]1 | -22% (inactive) |
| O=C(CN1CCN(S(=O)(=O)c2ccccc2)CC1)Nc1ccccc1Cl | -11.1% (inactive) |
| N#CCC(=O)N/N=C/c1cn(Cc2cccc3ccccc23)c2ccccc12 | 5.87% (inactive) |
| COc1ccc2oc(C(=O)N3CCN(C(=O)c4ccco4)CC3)c(C)c2c1 | -4.08% (inactive) |
| COc1ccc(NC(=O)c2ccc(NC(=O)c3nc4nccc(C)n4n3)cc2)cc1 | -15.4% (inactive) |
| CCCc1nc2ccccc2c(C(=O)OCC(=O)NCc2ccc3c(c2)OCO3)c1CC | -28.8% (inactive) |
| COc1ccc(CC(=O)Nc2nccs2)cc1S(=O)(=O)N1CCOCC1 | -8.61% (inactive) |
| Cc1ccc(S(=O)(=O)N2CCOCC2)cc1NC(=O)COC(=O)c1ccc(Cl)nc1 | 4.96% (inactive) |
| Cc1ccc(S(=O)(=O)Nc2ccc3c(c2)C(=O)N([C@@H](C)CO)C[C@H](C)[C@H](CN(C)S(=O)(=O)c2ccc(C)cc2)OCCCC[C@@H](C)O3)cc1 | -3.79% [at 23.5 µM] (inactive) |
| C[C@@H]1CN([C@H](C)CO)C(=O)c2cc(NC(=O)Cc3ccccc3)ccc2O[C@@H]1CN(C)S(C)(=O)=O | 6.51% [at 23.5 µM] (inactive) |

| Structure (SMILES) | activity change, negative = cytotoxicity |
| --- | --- |
| COc1ccc(S(=O)(=O)Nc2ccc3c(c2)C(=O)N([C@H](C)CO)C[C@@H](C)[C@@H](CN(C)Cc2ccc(C(F)(F)F)cc2)O3)cc1 | -4.66% (inactive) |
| COc1ccc(S(=O)(=O)Nc2ccc3c(c2)C(=O)N([C@@H](C)CO)C[C@@H](C)[C@H](CN(C)Cc2ccc(Oc4ccccc4)cc2)O3)cc1 | 14% (inactive) |
| C[C@H](CO)N1C[C@H](C)[C@H](CN(C)C(=O)NC2CCCCC2)Oc2ncc(-c3cc4ccccc4o3)cc2C1=O | -3.27% (inactive) |
| Cc1ccc(S(=O)(=O)N(C)C[C@@H]2OCCCC[C@@H](C)Oc3ccc(NS(=O)(=O)c4ccc(Cl)cc4)cc3C(=O)N([C@@H](C)CO)C[C@@H]2C)cc1 | -3.66% (inactive) |
| N#C[C@@H]1[C@H](c2ccc(-c3cccc(F)c3)cc2)[C@H](CO)N1C(=O)NC1CCCC1 | -16.6% (inactive) |
| CCCNC(=O)N1[C@H](CO)[C@@H](c2ccc(C3=CCCC3)cc2)[C@@H]1CN(C)C(C)=O | 7.91% (inactive) |
| CCOc1ccccc1N1CCN(C(=O)c2cc3ccccc3cc2OC)CC1 | -16.5% (inactive) |
| Cc1nn(C)c(C)c1/C=C/C(=O)O | -1.57% (inactive) |
| COc1cc(/C=C/C(=O)O)cc(S(=O)(=O)Nc2ccc3cn[nH]c3c2)c1OC | 1.05% (inactive) |
| O=C(CSC1=NNC(c2ccccn2)S1)Nc1ccccc1 (configuration not stated) | -4.35% (inactive) |
| COc1ccc(C)cc1NC(=O)CNC(c1ccccc1)c1ccc(C)cc1 (configuration not stated) | 8.87% (inactive) |
| CN(C)S(=O)(=O)c1ccc2c(c1)/C(=C/c1cc3c([nH]1)CCCC3)C(=O)N2 | -13% (inactive) |
| COC(=O)Cn1c(=NC(=O)c2cc(-c3cccs3)nc3ccccc23)sc2cc(S(N)(=O)=O)ccc21 | -5.09% (inactive) |
| CN(c1ccc(O)cc1)c1nc(-c2cccs2)cs1 | -12.2% (inactive) |
| C=CCN=c1scc(C)n1/N=C/c1ccc(O)c(O)c1 | -26.3% (inactive) |
| COCOc1cccc(CN2CCC(C)(Oc3cccc(C#N)c3)C2)c1 (configuration not stated) | -17.5% (inactive) |
| O=C(NCc1cccs1)c1cc(-c2ccccc2)nn1CC1CC(c2cccc([N+](=O)[O-])c2)=NO1 (configuration not stated) | -7.8% (inactive) |
| C=CCN1C(=O)/C(=C/C=C2/N(CC)c3ccc(S(=O)(=O)N(C)C)cc3N2CC)SC1=S | -19.1% (inactive) |
| COc1ccc2c(c1)C(=O)CC(c1ccc3c(c1)OCCO3)O2 (configuration not stated) | -9.83% (inactive) |
| CCOc1ccc(Cl)cc1C1=CC(=O)C[C@H](c2ccc(OC)cc2)C1 | -6.55% (inactive) |
| COc1ccc(C2CN=NC23CCc2ccccc2C3=O)cc1 (configuration not stated) | -5.59% (inactive) |

— PubChem BioAssay AID743395 (Broad Institute, 2014)
